# Measurements taken from PubChem BioAssay (NCI).
# About 83,000 compounds went through this panel and 20% of them were active in at least one assay; those are over-represented in the sample as a whole.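 48-hour exposure, single concentration, 96-well plates; percent growth endpoint where 0 means no net growth. Active: below 10.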 Calls of active or inactive are those of the source.
# System: SK-OV-3 ovarian
# Test: NCI-60 one-dose screen, 48 h (100 = growth as untreated, 0 = no growth, -100 = all killed)
# Details: 10 µM unless noted
row,Compound,growth
1,Clc1ccc(CNc2c3ccccc3nc3ccccc23)cc1,60% (inactive)
2,CCCCN[C@H]1CC[C@@]2(C)[C@@H](CC[C@@]3(C)[C@H]2[C@H](O)C[C@H]2/C(=C(\CCC=C(C)C)C(=O)OC)[C@@H](OC(C)=O)C[C@@]23C)[C@@H]1C,104% (inactive)
3,N#Cc1c(NC(=O)c2ccccc2)sc2c1CCC(=O)C2,64.7% (inactive)
4,O=[N+]([O-])c1ccc(N/N=C(/C(=N/Nc2ccc([N+](=O)[O-])cc2)c2ccccc2)c2ccccc2)cc1,85.6% (inactive)
5,Oc1c(Cl)cc(Cl)c2ccc(Cn3cc(-c4cc(C(F)(F)F)cc(C(F)(F)F)c4)nn3)nc12,115% (inactive)
6,COc1cc(-c2cc(-c3ccc(N(C)C)cc3)nc(N3CCC(O)CC3)c2C#N)cc(OC)c1OC,35.3% (inactive)
7,Cc1nn(-c2ccccc2)c(Oc2ccccn2)c1-c1nc2ccccc2s1,97.5% (inactive)

# System: IGROV1 ovarian
# Test: as above
# Details: 10 µM unless noted
row,Compound,growth
1,CC(C)CCC[C@@H](C)[C@H]1CC[C@H]2[C@@H]3CC=C4C[C@@H](C(C(=O)O)C(=O)O)CC[C@]4(C)[C@H]3CC[C@]12C,-35.5% (active)
2,CCN1CCN(c2cc(C(=O)Nc3nc(-c4cc(OC)c(OC)c(OC)c4)cs3)cc(C(F)(F)F)c2)CC1,41.5% (inactive)
3,N#Cc1nn(-c2cc(=O)[nH]c3ccc(Cl)cc23)c(N)c1C#N,102% (inactive)
4,CN(C)CCCn1c2c(c3ncccc3c1=O)C(=O)c1ccccc1-2,43.8% (inactive)
5,COc1cc(-c2nc3cc(Cl)c(Cl)cc3[nH]2)ccc1OCC(=O)N=Nc1c(O)[nH]c2ccc([N+](=O)[O-])cc12,87.1% (inactive)
6,C=CC(=O)NCc1ccc(Nc2nccc(-c3ccc(N4CCCC4)c(C#N)c3)n2)cc1,25.2% (inactive)
7,CSc1nnc(-c2cnn3c2NC(c2ccccc2)C3)n1-c1ccc(C(F)(F)F)cc1 (configuration not stated),69.8% (inactive)
8,N=C(N)c1ccc(-c2ccc(-c3ccc(Cl)cc3)s2)nc1,-79.2% (active)
9,O=C(OCc1ccc2c(Cl)cc(Cl)c(O)c2n1)n1cncn1,32.9% (inactive)
10,Cn1ccc2c3c(ccc21)CC3=O,112% (inactive)
11,O=C1c2ccc3c4ccc5c6c(ccc(c7ccc(c2c37)C(=O)N1CCC[P+](c1ccccc1)(c1ccccc1)c1ccccc1)c64)C(=O)N(CCC[P+](c1ccccc1)(c1ccccc1)c1ccccc1)C5=O,29.6% (inactive)
12,CCn1c(=S)[nH]c2c(=O)n(C)c(=O)n(C)c21,102% (inactive)
13,N#CC1=C(N)Oc2c(sc3c(F)cccc23)C1c1ccc(F)cc1 (configuration not stated),33.9% (inactive)
14,C=C(C)[C@@H]1CC[C@]2(C(=O)N3CCN(C)CC3)CC[C@]3(C)[C@H](CC[C@@H]4[C@@]5(C)CC(=C/c6ccncc6)/C(=N/O)C(C)(C)[C@@H]5CC[C@]43C)[C@@H]12,65.1% (inactive)
15,Fc1ccc2[nH]cc(-c3nonc3-c3c[nH]c4ccc(Br)cc34)c2c1,41.6% (inactive)
16,O=C1c2c(c3c4ccc(Br)cc4oc3c3[nH]c4ccccc4c23)C(=O)N1O,25.3% (inactive)
17,NC(=O)CCC(C(=O)O)N1C(=O)c2ccc(O)cc2C1=O (configuration not stated),105% (inactive)
18,COc1ccc2nc(NC(=O)CSc3nnc4n3S(=O)(=O)c3ccccc3N4C)sc2c1,12.9% (inactive)
19,C=C(C)[C@@H]1CC[C@]2(C(=O)NCC#CCN3CCN(C)CC3)CC[C@]3(C)[C@H](CC[C@@H]4[C@@](C)(CCC#N)[C@H](C(=C)C)CC[C@]43C)[C@@H]12,43.5% (inactive)
20,Cc1nnc(-n2c(O)cc(=O)n(-c3ccccc3)c2=S)nc1/C=C/c1ccc(N(C)C)cc1,58.1% (inactive)

row,Compound,growth
1,C/C(=N\NC(=O)c1ccccc1O)c1cccc(/C(C)=N/NC(=O)c2ccccc2O)n1,61.8% (inactive)
2,O=C1c2cc(Cl)ccc2S(=O)(=O)c2c(NCCCNCCO)nc3ccccc3c21,8.88% (active)
3,Cc1cc2c(O)c(-c3cc(Cl)ccc3Cl)c3sc(=O)oc3c2cc1C,76.5% (inactive)
4,O=C(Nc1ccc(NC(=O)c2cc(=O)[nH]c3ccccc23)cc1)Nc1cccc(C(F)(F)F)c1,64.9% (inactive)
5,c1ccc(C2=NN[C@H](c3cn(-c4ccccc4)nc3-c3ccccc3)C2)cc1,62.1% (inactive)
6,O=C(CCCCC1CCSS1)Nc1ncnc2n[nH]c(-c3ccc(Oc4ccccc4)cc3)c12 (configuration not stated),93.5% (inactive)
7,COc1cc(OC)cc(C2=C3CC[C@@H]4[C@H](CC[C@]5(C)C(=O)CC[C@@H]45)C3=CC3C(O)c4cccnc4N4C(=O)COC234)c1 (some centres not stated),101% (inactive)
8,Cc1cnc(C(=O)NNc2nc3sc4c(c3c(=O)n2C)C(C)CCC4)cn1 (configuration not stated),-18.6% (active)
9,C=C(CNCCc1ccc(O)cc1)[C@@H]1CC[C@]2(CO)CC[C@]3(C)[C@H](CC[C@@H]4[C@@]5(C)CCC(NCCO)C(C)(C)[C@@H]5CC[C@]43C)[C@@H]12 (some centres not stated),-37.1% (active)
10,COc1ccc(/C=N/C2=C(C#N)C(c3cccc(Cl)c3)c3c(ccc4ccccc34)O2)cc1 (configuration not stated),32.9% (inactive)
11,CCc1ccc(Oc2cn[nH]c2-c2ccc(OCCc3ccc(F)cc3)cc2O)cc1,97.3% (inactive)
12,O=C(/C=C/c1cn(-c2ccccc2)nc1-c1ccc([N+](=O)[O-])cc1)c1ccc(Cl)cc1,48% (inactive)
13,CO[C@H]1/C=C(/C)CCC[C@H](C)[C@H](O)[C@@H](C)C(=O)C(C)(C)[C@@H](O)CC(=O)O[C@@H]1/C(C)=C/c1csc(C)n1,12.8% (inactive)
14,Clc1ccc(CNc2c3ccccc3nc3ccccc23)cc1,31.7% (inactive)
15,CCCCN[C@H]1CC[C@@]2(C)[C@@H](CC[C@@]3(C)[C@H]2[C@H](O)C[C@H]2/C(=C(\CCC=C(C)C)C(=O)OC)[C@@H](OC(C)=O)C[C@@]23C)[C@@H]1C,99.2% (inactive)
16,N#Cc1c(NC(=O)c2ccccc2)sc2c1CCC(=O)C2,27.4% (inactive)
17,O=[N+]([O-])c1ccc(N/N=C(/C(=N/Nc2ccc([N+](=O)[O-])cc2)c2ccccc2)c2ccccc2)cc1,76.4% (inactive)
18,Oc1c(Cl)cc(Cl)c2ccc(Cn3cc(-c4cc(C(F)(F)F)cc(C(F)(F)F)c4)nn3)nc12,82.3% (inactive)
19,COc1cc(-c2cc(-c3ccc(N(C)C)cc3)nc(N3CCC(O)CC3)c2C#N)cc(OC)c1OC,7.25% (active)
20,Cc1nn(-c2ccccc2)c(Oc2ccccn2)c1-c1nc2ccccc2s1,90.6% (inactive)
